# Experimental data from ChEMBL document CHEMBL4513216, “Probing the Open Global Health Chemical Diversity Library for Multistage-Active Starting Points for Next-Generation Antimalarials” (ACS Infect Dis, 2020).
# Screen size: about 69,000 compounds; about 8,600 (12%) showed an effect of 50% or more. This is one part of a sample in which strong results are shown more often than they occur.
# System: Plasmodium berghei
# Experiment: Screen against P. berghei liver stage (PbLuc), transformed with Luciferase, at 10uM
# Format: functional, HepG2
# Settings: tested at 10 uM
row,SMILES,INHIBITION
1,Cc1cc(N2CCC(C(=O)N(C)C)CC2)nc(-c2ccncc2)n1,-148%
2,CCCNC(=O)c1c(-n2cnnn2)sc2c1CCC2,26.1%
3,CCOCCN1CCN(CC(O)c2ccc(F)cc2)CC1 (stereo not given),37.9%
4,Cc1nn(C)c(N(C)C)c1CNCCCN(C(C)C)S(C)(=O)=O,6.15%
5,Cc1nc(=O)c(CC(=O)N2C[C@@H]3CC[C@H]2CN(C(=O)N(C)C)C3)c(C)[nH]1,0.547%
6,COc1ccc(CNC(=O)CCN2C[C@@H](C)[C@](O)(C3CC3)C2)cc1,25.4%
7,CN(C)S(=O)(=O)N1CCC[C@]2(C[C@@H](Oc3ccccn3)CO2)C1,-21.3%
8,CN(C)CCN1CCOCC2(C1)CN(Cc1ccco1)CCO2 (stereo not given),26.7%
9,CCN1CCN(c2nc(O)cc(Cc3ccccc3F)n2)CC1,10.9%
10,CN1CCN(c2ccc(NCc3ccc([S+](C)[O-])cc3)cn2)CC1 (stereo not given),47.4%
11,CN1CCCC1CCn1ccnc1-c1nc(-c2ccccc2)no1 (stereo not given),51.8%
12,O=C(NCCCn1cccn1)N1CCCC1c1ccncc1 (stereo not given),9.3%
13,CC(C)CCNC(=O)c1c(-n2cnnn2)sc2c1CCCC2,23.4%
14,Fc1cccc(OC2CCN(CCn3cc4ccccc4n3)CC2)c1,75.2%
15,Cc1cccc(CN(Cc2nc3c(cnn3C)c(=O)[nH]2)C2CC2)c1,23.7%
16,CCc1ncc(C(=O)N(CCOC)Cc2nccs2)cn1,50.5%
17,CNS(=O)(=O)c1cccc(C(C)NCc2cccc(C)c2C)c1 (stereo not given),52.6%
18,Cn1cccc1C(=O)N[C@@H]1CN(CC2CC2)[C@@H]2COC[C@@H]21,0.547%
19,O=C(CCn1c(C(F)(F)F)cc2cccnc21)N1CCCC1,12.3%
20,O=C(NCc1ccco1)[C@@]12CCO[C@@H]1CCN(CC1CCOCC1)C2,11.4%
21,Cc1nc(CN2C[C@@H](NC(=O)C3CCC3)[C@H]3COC[C@H]32)cs1,-10.5%
22,Cc1cnc2c(S(=O)(=O)NC3CCS(=O)(=O)C3)cccc2c1 (stereo not given),10%
23,Cc1ccc(S(=O)(=O)NCCNC(=O)c2cncnc2C)cc1,78.1%
24,c1ccc(CN2CCc3ncnc(C4CC4)c3CC2)nc1,21.1%

row,SMILES,INHIBITION
1,CCN1C[C@H]2[C@@H](C1)N(C(=O)Cc1ccsc1)CC[C@H]2OC,-9.74%
2,Cc1ccc(-c2cc(CN(CC(N)=O)CC(C)C)on2)cc1,57.8%
3,CCc1nc(CN2CCCN(CC(=O)N3CCOCC3)CC2)no1,13.8%
4,COCCNC(=O)CN(C)CCn1nc2ccccn2c1=O,23.8%
5,CC(C)Cc1nnc2sc(-c3cc(C(C)C)n[nH]3)nn12,46.6%
6,Cc1cc(C[C@@H]2COC[C@H]2NCc2ccc(C(F)(F)F)cc2)on1,31.6%
7,CS(=O)(=O)N1CCOCC2(CN(Cc3ccc(F)cc3)CCO2)C1 (stereo not given),57.4%
8,COC(=O)c1cc2n(n1)CCN(C(=O)c1csc(CN(C)C)n1)C2,-4.96%
9,CCN(CC(C)C#N)C(=O)CNc1ccc(C(N)=O)c(C)c1 (stereo not given),92.5%
10,CN(C)C(=O)N1CC2(CCN(S(=O)(=O)C3CC3)CC2)c2ccccc21,38.2%
11,Cc1ccc(CNC(=O)CN2CCOC(Cn3cncn3)C2)s1 (stereo not given),5.03%
12,COc1cc(CNC(=O)COC2CCCC2)ccc1O,9.06%
13,CC(NCc1cnc(C2CCC2)s1)c1cccc(-n2ccnc2)c1 (stereo not given),29.7%
14,CC(C)Cc1cc(C(=O)NCc2nnc[nH]2)[nH]n1,-21.3%
15,Cc1noc(C2CCN(Cn3cc(Br)cn3)CC2)n1,-47%
16,CCCc1cnc(C)nc1N1CCC(Cn2cc(C(C)O)nn2)CC1 (stereo not given),17.5%
17,CN1CCc2[nH]cnc2C12CCN(C(=O)CCc1cccs1)CC2,31.9%
18,c1cncc(-c2noc(CN3CCc4cncnc4C3)n2)c1,22.683%
19,O=C(Cc1cccs1)N1CCC(O)(CN2CCc3ccccc3C2)C1 (stereo not given),38.2%
20,O=c1oc2ccccc2n1CCCN1CCCC1c1ccc(O)cc1 (stereo not given),6.61%
21,O=C(c1ccnn1-c1ccc2ccccn12)N1CCOCC1,13.1%
22,COc1ccc(OC)c(C(O)CN2CCC(N3CCC(C)CC3)CC2)c1 (stereo not given),12.3%
23,Cc1csc(N2CCCN(C(=O)c3c(C)noc3C)CC2)n1,-19.6%
24,Cc1csc(N2CCN(CC(=O)Nc3cc(C)nn3C)CC2C)n1 (stereo not given),12.96%

row,SMILES,INHIBITION
1,COc1ccccc1N1CCN(C(=O)Cn2nccc2C)CC1(C)C,-56.6%
2,CN1CCOC(CN(C(=O)CCc2cnn(C)c2)c2nccs2)C1 (stereo not given),62.6%
3,O=S(=O)(c1ccccc1)N1CCC2(CCCN2Cc2ccc(Cl)cc2)C1 (stereo not given),91.7%
4,CC(C)N[C@@H]1CO[C@H](CNC(=O)c2ccccc2)[C@H]1O,-6.23%
5,CCS(=O)(=O)N1CCn2cc(CN(C)Cc3ccco3)nc2C1,47.4%
6,Cc1ccccc1-n1cc(CNc2ncnc3c2CCNCC3)cn1,-20.7%
7,Cc1nc(CN2C(=O)C[C@H]3[C@H]2CCN3C2CCOC2)cs1 (stereo not given in full),-43.1%
8,CC(C)CNC(=O)[C@H]1CCS(=O)(=O)[C@@H]2CN(Cc3ccc(F)cc3)C[C@H]12,-0.371%
9,Cc1ccc(CN2CCC3(C2)C(=O)N(CC(N)=O)c2ccccc23)s1 (stereo not given),32.5%
10,Cc1cc(CNC(=O)N(Cc2ccc(F)cc2F)C2CC2)no1,44.1%
11,CN1CCN(C(=O)c2cnn(-c3ccccc3Cl)c2)CC1,14.1%
12,C1CCC(NCCN2CCOCC2)C1,5.41%
13,O=C1CCC2(CCN(Cc3ncccn3)CC2)CN1CCCO,-33.5%
14,Cc1cc(C2CCCN(CCNS(=O)(=O)c3ccccc3)C2)n[nH]1 (stereo not given),11.9%
15,COC(=O)N1CCC2(CC1)N=C(CCC(C)C)NC2=O,76.7%
16,Cn1cccc1CNCC1CCCn2cc(C(C)(C)C)nc21 (stereo not given),22.3%
17,COc1ccccc1N1CCC(NCc2c(C)noc2C)C1 (stereo not given),1.94%
18,CCCc1nc(NCCCOCC)c2c(n1)c(C)nn2CC,-1.4%
19,COC[C@@H]1CCC[C@@]12CN(Cc1ccc(C)s1)CCO2,14.1%
20,CC(C)=CCC1(C(=O)O)CCCN(c2cc(N)ncn2)C1 (stereo not given),46.4%
21,CCc1noc(C2CCCCN2C(=O)c2cc(C)on2)n1 (stereo not given),22.6%
22,C[C@@H]1C(=O)NC[C@H]2CN(CCc3ccccc3)C[C@H]21,26.6%
